Reference: PubChem BioAssay AID651650 (Sanford-Burnham Center for Chemical Genomics, 2012)

molecular target: Neuropilin-1 (Homo sapiens) (UniProt O14786); test: blockers of CendR peptide binding to NRP-1 – biochemical, FP and AlphaScreen panel, dose response (AID 651650); conditions: NRP-1 b1b2 / RPARPAR peptide binding, FP or AlphaScreen; run 1, at 100 µM (top of the series)
Sequence (O14786 whole entry, looked up): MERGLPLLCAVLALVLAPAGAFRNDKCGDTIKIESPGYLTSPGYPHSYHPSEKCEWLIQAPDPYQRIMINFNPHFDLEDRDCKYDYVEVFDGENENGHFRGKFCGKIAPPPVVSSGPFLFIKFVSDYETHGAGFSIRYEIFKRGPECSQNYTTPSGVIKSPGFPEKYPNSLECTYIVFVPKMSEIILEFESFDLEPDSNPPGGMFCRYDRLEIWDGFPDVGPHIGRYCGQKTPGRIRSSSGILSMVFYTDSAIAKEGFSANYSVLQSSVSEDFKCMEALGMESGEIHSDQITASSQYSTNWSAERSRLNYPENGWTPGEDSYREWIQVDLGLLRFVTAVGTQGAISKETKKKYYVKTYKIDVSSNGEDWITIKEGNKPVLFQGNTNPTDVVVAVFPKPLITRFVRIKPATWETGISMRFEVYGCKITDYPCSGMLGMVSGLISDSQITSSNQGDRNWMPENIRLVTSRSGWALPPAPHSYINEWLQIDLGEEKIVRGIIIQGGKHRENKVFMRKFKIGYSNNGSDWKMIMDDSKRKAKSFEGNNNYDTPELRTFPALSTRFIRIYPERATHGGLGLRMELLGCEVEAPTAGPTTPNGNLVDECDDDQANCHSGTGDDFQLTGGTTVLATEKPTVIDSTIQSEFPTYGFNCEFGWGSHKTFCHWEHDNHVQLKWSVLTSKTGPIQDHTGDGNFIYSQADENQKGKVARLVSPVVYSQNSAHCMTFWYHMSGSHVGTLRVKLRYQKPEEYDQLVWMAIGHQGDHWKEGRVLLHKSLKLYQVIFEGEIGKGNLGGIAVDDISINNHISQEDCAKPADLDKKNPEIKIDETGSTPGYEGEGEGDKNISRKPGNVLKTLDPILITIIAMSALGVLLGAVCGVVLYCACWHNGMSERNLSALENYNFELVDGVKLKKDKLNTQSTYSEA

Q: For Cc1ccc(Cl)c(NC(=O)CSc2cccc[n+]2[O-])c1Cl, which inhibition is on record?
A: Its inhibition is -8.97%.

Q: For Cc1onc(-c2ccccc2)c1C(=O)N1CCCC1, which inhibition is on record?
A: The inhibition was 31.9%.

Q: How did the inhibition turn out when CNC(=O)NC(=O)C(C)OC(=O)c1c(C)noc1C (stereo not drawn) was run?
A: Its inhibition is 49.1%.

Q: CN(C)CCn1c(=O)n(-c2ccc(F)cc2)c(=O)c2c3c(sc21)CCCCC3 was tested. Which inhibition did it give?
A: Its inhibition is 77.8%.

Q: For O=C(O)c1ccccc1CSc1ccccn1, which inhibition is on record?
A: The inhibition was 101%.

Q: Cc1ccccc1NC(=O)c1cccc(NC(=O)CCC(=O)O)c1 was tested. Which inhibition did it give?
A: The inhibition was 28.1%.

Q: With C=C(C)COc1ccc(-c2[nH]ncc2-c2ccccc2)c(O)c1 as the compound, how does the inhibition read?
A: Its inhibition is 16.9%.

Q: For COCCNC(=S)N(CCc1c(C)[nH]c2ccc(F)cc12)Cc1cccs1, which inhibition is on record?
A: Its inhibition is 34.4%.

Q: How did the inhibition turn out when COc1c2ccc(C(=O)NCc3cc(C(F)(F)F)cc(C(F)(F)F)c3)cc2nn1C was run?
A: Its inhibition is 38.2%.

Q: Which inhibition does the source give for O=C(c1ccc(-c2cccc(C(F)(F)F)c2)o1)N1CCCC(C(F)(F)F)C1 (stereo not drawn) here?
A: Its inhibition is 3.1%.

Q: How did the inhibition turn out when O=C(CCn1c(=O)c2cccn2c2cccnc21)NCc1cccc(Cl)c1 was run?
A: Its inhibition is 5.81%.

Q: Which inhibition does the source give for Cc1ccc2c(c1)C(c1ccncc1)=NNC(c1ccc(F)cc1)=N2 here?
A: The inhibition was 36.3%.

Q: For c1ccc2c(c1)CCCN2Cc1nnnn1CC1CCCO1 (stereo not drawn), which inhibition is on record?
A: Its inhibition is 48.9%.

Q: For Cc1cnccc1CNC(=O)CC1C(=O)NCCN1CC(C)(C)C (stereo not drawn), which inhibition is on record?
A: Its inhibition is 57.6%.

Q: O=c1ccsn1Cc1ccccc1 was tested. Which inhibition did it give?
A: Its inhibition is 11.6%.

Q: With CCOC(=O)C1(Cc2cccc(F)c2)CCN(Cc2ccon2)CC1 as the compound, how does the inhibition read?
A: The inhibition was 61.1%.

Q: CC(=O)Nc1ccccc1OCC(=O)N(Cc1ccccc1)C(C)C was tested. Which inhibition did it give?
A: Its inhibition is 18.2%.

Q: Nc1cc(S(=O)(=O)O)cc([N+](=O)[O-])c1O was tested. Which inhibition did it give?
A: Its inhibition is 74.8%.

Q: Which inhibition does the source give for O=C(NCCOC(=O)c1ccccc1)c1ccccc1 here?
A: The inhibition was 72.3%.

Q: COc1cccc(N2[C@@H](CC(C)=O)c3ccc(/C=C/C(C)=O)cc3S2(=O)=O)c1 was tested. Which inhibition did it give?
A: Its inhibition is 10.9%.

Q: How did the inhibition turn out when O=C(Nc1cc(C(F)(F)F)ccc1N1CCCC1)C1CC(=O)N(Cc2ccccc2)C1 (stereo not drawn) was run?
A: The inhibition was 2.78%.

Q: Which inhibition does the source give for CCOC(=O)[C@@H]1[C@H]2COc3ccccc3[C@@H]2N2C(=O)N(c3ccc(Cl)cc3)C(=O)[C@]12C here?
A: The inhibition was 48.8%.

Q: CC(=O)OC[C@@H]1CN(Cc2cccc(C(F)(F)F)c2)C[C@H](n2cnc3c(NCc4ccco4)ncnc32)O1 was tested. Which inhibition did it give?
A: Its inhibition is 54.5%.

Q: How did the inhibition turn out when COc1cccc(C(=O)N2N=C(c3ccccc3)CC2(O)C(F)(F)F)c1 (stereo not drawn) was run?
A: The inhibition was 35.9%.

Q: How did the inhibition turn out when COc1cc(C(=O)OCCCOC(=O)c2cc(OC)c(OC)c(OC)c2)cc(OC)c1OC was run?
A: The inhibition was 13.4%.

Q: Which inhibition does the source give for O=C(CSc1nnc(CNC(=O)C23CC4CC(CC(C4)C2)C3)n1-c1ccccc1)Nc1ccc(F)cc1 here?
A: Its inhibition is 4.39%.

Q: Which inhibition does the source give for Cc1ccc(S(=O)(=O)N2[C@@H](c3ccc(Cl)cc3)C(C(=O)OC(C)(C)C)=CC[C@H]2c2ccc(Cl)c(Cl)c2)cc1 here?
A: The inhibition was 72.6%.

Q: How did the inhibition turn out when Cc1ccc(C(=O)N/C(=C\c2ccc(-c3ccccc3[N+](=O)[O-])o2)C(=O)NCCCN2CCOCC2)cc1 was run?
A: Its inhibition is 13.2%.

Q: O=C(CSc1nc2ccccc2n1Cc1ccccc1Cl)N/N=C/c1ccccc1C(=O)O was tested. Which inhibition did it give?
A: Its inhibition is 84.6%.

Q: O=C(NNC(=O)C1CCN(c2ncccn2)CC1)c1ccc(F)cc1 was tested. Which inhibition did it give?
A: Its inhibition is 26.5%.

Q: With CCc1onc(C)c1C(=O)Nc1cc(C)ccc1OC as the compound, how does the inhibition read?
A: The inhibition was 95.6%.

Q: Cc1cc(C)n2c(Nc3ccc4c(c3)OCCO4)c(-c3ccccn3)nc2n1 was tested. Which inhibition did it give?
A: Its inhibition is 6.1%.

Q: O=C1CCC[C@@H]2Cc3nc4cc5c(cc4cc3[C@@H]3CCN1[C@H]23)OCO5 was tested. Which inhibition did it give?
A: Its inhibition is 30.9%.

Q: How did the inhibition turn out when CC(C)(C)OC(=O)N1CCC(NC(=O)c2nc[nH]c2C(=O)N2CCc3ccccc3C2)CC1 was run?
A: The inhibition was 25.2%.

Q: How did the inhibition turn out when CCOC(=O)N1CCN(C(=O)Nc2ccc3nc(C)c(C)nc3c2)CC1 was run?
A: The inhibition was -6.06%.

Q: How did the inhibition turn out when CCOC(=O)c1c(=O)n(O)c2ccc(OC)cc2[n+]1[O-] was run?
A: The inhibition was -2.72%.

Q: With CCc1ccccc1NC(=O)c1ccccc1N1C(=O)C2C3C=CC(C3)C2C1=O (stereo not drawn) as the compound, how does the inhibition read?
A: The inhibition was 21.3%.

Q: How did the inhibition turn out when CN(c1ccc(OCC(=O)OCC(=O)Nc2ccc([N+](=O)[O-])cc2)cc1)S(=O)(=O)c1cccs1 was run?
A: The inhibition was 58.7%.
